# Source: PubChem BioAssay (NCI)
# Compounds without any hit were thinned out: in the full panel of roughly 79,000, 15% have a hit. Values without a mark were called inactive. The source made the active and inactive calls. Rule as the data show it: active = growth inhibition above about 70%; inactive = the rest.
# Assay: NCI Yeast Anticancer Drug Screen. Data for the sgs1 mgt1 strain (AID 161);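 also: 0% = growth of cultures given vehicle only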
# Conditions: S. cerevisiae sgs1 mgt1 strain, active compounds read high
# Method: Growth inhibition of yeast strains with defined genetic alterations is measured as a screen for potential anti-cancer activity. Selected strains with alterations in DNA damage repair or cell cycle control were exposed to compounds and growth inhibition was measured relative to vehicle treated controls. The strain used in this assay is sgs1 mgt1
# [1] = at 5.0 µM (retest, dose inferred, filed as 0.5)
# [2] = at 50.0 µM (retest, dose inferred, filed as 5.0)
Structure (SMILES),growth inhibition [1],growth inhibition [2],growth inhibition (at 50.0 µM)
Cc1cc2c(cc1O)CC[C@@H]1[C@@H]2CC[C@]2(C)[C@@H](O)CC[C@@H]12,-32%,-32%,68%
C=CCc1cc(Cl)ccc1O,1%,40%,83.5% (active)
O=NNc1ncccc1OCc1ccccc1,9%,14%,0.75%
CC1(c2ccccc2)Nc2ccccc2C1=Nc1ccccc1 (configuration not stated),-3%,54%,96.3% (active)
O=C(Oc1cc([N+](=O)[O-])ccc1Cl)Oc1cc([N+](=O)[O-])ccc1Cl,-7%,99% (active),98.6% (active)
O=C1OC(CC(=O)c2ccccc2Cl)C(Cl)=C1Cl (configuration not stated),39%,52%,58.9%
C1=C(C2=C[P+](c3ccccc3)(c3ccccc3)C=C(c3ccccc3)O2)OC(c2ccccc2)=C[P+]1(c1ccccc1)c1ccccc1,5%,15%,-5.35%
COc1cc(F)ccn1,2%,2%,-12.5%
Nc1cn(C2OC(CC(c3ccccc3)(c3ccccc3)c3ccccc3)C(O)C2O)c(=O)[nH]c1=O (configuration not stated),99% (active),99% (active),42.1%
CC/C(=C1\C=CC(=O)S1)C(CC)c1ccc(OC(C)=O)cc1 (configuration not stated),-7%,98% (active),99.3% (active)
O=C(CSc1nnc(Cc2ccccc2)o1)Nc1ccc(Cl)cc1,-1%,80% (active),48.6%
O=C1c2c(Br)c(Br)c(Br)c(Br)c2C(=O)N1c1nccs1,-10%,54%,75% (active)
C/C(=N\NC(=S)N1CCN(C2CCCCCC2)CC1)c1ccccn1,-4%,99% (active),26.1%
CC(=O)OCC1OC(n2ncc3c(Sc4c([N+](=O)[O-])ncn4C)ncnc32)C(OC(C)=O)C1OC(C)=O (configuration not stated),47%,99% (active),99.5% (active)
